# From PubChem
# Not all results are given here.
# aSyn UTR act: Activators working through SNCA 5'UTR binding (MLPCN) | alpha-synuclein 5'UTR reporter, activators screen | AID 1814 | activity score, % (tested at 7.5 µM), hits read low | hit rate 7.1% among 300,000; in the data active = activity score below about -60%
# An asterisk follows results filed as active.
SMILES,aSyn UTR act
C/C(=N\N1C(=O)c2ccccc2NC1c1ccco1)c1ccccc1O (stereo not given),59.2
COc1cc2cccc(OC)c(=O)c2c(O)c1OC,-70.3*
Cc1nc(-c2ccc(NC(=O)C3CCCCC3)cc2)cs1,-173.7*
COc1ccccc1OCc1cc(-c2ccccc2)no1,-224.5*
O=C(N/N=C/c1ccc(Cl)cc1)C1CC12CCC2 (stereo not given),-109.8*
Fc1ccc(N/N=C/c2cccnc2)c(F)c1,-114.1*
COc1ccc(CC(=O)N2CCc3ccccc32)cc1,-73.7*
C(=N\NCc1ccccc1)/c1ccc2nccnc2c1,-106.3*
Cc1ccc(Nc2nc(C)cs2)cc1,-125.3*
CCOc1ccc(N2C(=O)C(Cl)=C(Nc3ccccc3O)C2=O)cc1,-183.7*
CN=Cc1nc(-c2ccccc2)oc1O,-97.0*
COc1ccc(-c2csc(-c3ccc(C(=O)O)cc3)n2)cc1,-160.5*
O=C(NCCSc1ccccc1)c1cccnc1,-99.9*
COc1cc(-c2noc(C)c2/C=C/c2ccc(OC(C)=O)cc2)cc(OC)c1OC,95.2
C=CCNC(=O)C1CC(=O)N(c2ccc(OCC(=O)Nc3ccccc3)cc2)C1 (stereo not given),-94.4*
c1ccc(CSc2ncnc3c2cnn3-c2ccccc2)cc1,-142.3*
S=C(Nc1ccc(Cl)c(Cl)c1)NC1CCCCC1,-74.8*
O=C(Nc1ccc(SC(F)F)cc1)c1ccc(F)cc1,-162.8*
Cc1c(C(=O)N2CCOCC2)sc2nc(-c3ccccc3)cn12,-122.5*
Cc1ccc(S(=O)(=O)Nc2ccc(NC(=O)Nc3ccc(F)cc3F)cc2)cc1,78.5
NC(=S)N/N=C/c1coc2c(ccc3ccccc32)c1=O,-74.2*
Cc1cccc(N=c2c([N+](=O)[O-])nn(-c3ccc(Cl)cc3)n2O)c1,-67.6*
Cc1nc2cc(NCc3nc4ccccc4n3Cc3ccccc3)ccc2n1C,-96.3*
CC(=O)n1nc(-c2ccccc2)cc1-c1ccccc1,-133.3*
CC(C)CNC(=O)c1cc(-c2ccco2)on1,-136.7*
SMILES,aSyn UTR act
Nc1nnc(SCc2coc(-c3ccc(Cl)cc3)n2)s1,-118.2*
Cc1ccc(NCCC(=O)c2ccc(Cl)cc2)cc1,-119.0*
COCCCN1CN=C(Nc2nc3ccccc3o2)NC1,-81.7*
Oc1ccc(N=Nc2ccc3c(c2)OCCO3)c2cccnc12,103.6
Cc1ccc(-c2nc(C=Nc3ccccc3)c(O)o2)cc1,-101.7*
COc1cccc(C(=O)NC(=S)Nc2cccnc2)c1,-152.9*
Cc1cc(C)nc(SCC(=O)N2CCc3ccccc32)n1,-77.6*
Cc1cccc(NC(=O)/C(C#N)=C/c2ccccc2O)n1,-140.4*
Cc1cnc(NC(=O)CC(C)c2ccccc2)s1 (stereo not given),-196.5*
COc1ccc(-c2nc(C#N)c(NC(C)C)o2)cc1,-68.4*
CC1CN(c2ccc([N+](=O)[O-])c(NCCOc3ccc(Cl)cc3)c2)CC(C)N1 (stereo not given),104.2
C/C(N)=C(/C#N)C(=O)CSc1ccccc1F,-115.0*
CCCN(C(=O)c1ccco1)c1nnc(-c2cccc(C)c2)s1,-143.1*
Cn1cccc1/C=C1\SC(=O)N(c2ccc(O)cc2)C1=O,-143.8*
CCCSc1nnc(-c2c[nH]c3ccccc23)n1C,-78.1*
CCCNC(=O)C1CC(=O)N(c2ccc(OCc3ccc(Cl)cc3)cc2)C1 (stereo not given),-108.4*
COc1cc(OC)c(C(=O)O/N=C(\N)c2ccc(C)cc2)cc1OC,-65.9*
C/C(=N\Nc1ccc(C(=O)O)cc1)c1ccc(Cl)s1,-87.0*
COCCn1c(=O)c2c(nc3n2CC(C)CN3CCc2ccccc2)n(C)c1=O (stereo not given),67.2
Cc1ccc(NC2=C/C(=N\S(=O)(=O)c3cccs3)c3ccccc3C2=O)c(C)c1,118.0
CC1CCN(c2c([N+](=O)[O-])nn(-c3ccc4c(c3)OCCO4)[n+]2[O-])CC1,-97.5*
O=C(NC(=S)Nc1ccc(Cl)cn1)c1cccs1,-92.3*
CC(=Nc1cccc(O)c1)c1sc2ccccc2c1O,-235.5*
COc1cc(/C=N/O)ccc1OCc1ccc(C(=O)O)cc1,115.9
CCOC(=O)c1sc(-c2ccc(F)cc2)cc1N,-142.5*
SMILES,aSyn UTR act
COc1cccc(C(=O)Nc2nnc(-c3ccccc3)s2)c1OC,-112.9*
COCCNC(=O)c1ccc2c(Cl)c3c(nc2c1)CCC3,-145.2*
S=C(Nc1ccc2nsnc2c1)N1CCCCCC1,-148.2*
Nc1c(C(=O)Nc2ccc3c(c2)OCCO3)nnn1Cc1ccc(F)cc1,-178.8*
O=C(O)c1cccc(Nc2ncnc3c2cnn3-c2ccccc2)c1,-100.9*
O=c1cc(-c2ccccc2)nc2cc(-c3ccc(Br)cc3)[nH]n12,-94.2*
CCCS(=O)(=O)N1CCC(C(=O)NC2CCC(C)CC2)CC1 (stereo not given),-64.0*
O=C(NCCc1nnc2ccccn12)c1cccs1,-66.8*
CSc1ccccc1NC(=O)c1cc2ncc(Br)cn2n1,-181.7*
Nc1sccc1C(=O)c1ccc(Cl)cc1,-119.5*
CCOc1ccc(NC(=O)Nc2ccc3nccnc3c2)cc1,-95.8*
O=C(Nc1ccc2c(c1)Cc1ccccc1-2)c1ccc(Br)o1,-94.5*
COC(=O)Cc1ccc2sc(-c3ccccc3)nc2c1,-207.6*
Cc1ccsc1/C=N/n1cnc2sc(C)c(C)c2c1=O,-101.2*
[N-]=[N+]=CC(=O)C(O)(c1ccccc1)C(Cl)c1ccccc1 (stereo not given),47.0
Cc1ccc2nc(-c3ccc(NC(=O)CSc4ccccc4)cc3)[nH]c2c1,-97.7*
Cc1nnc(SCc2ccc3c(c2)OCO3)s1,-72.3*
O=C(/C=C/Nc1ccc(Br)cc1F)c1ccccc1,77.5
c1cc(-c2noc(CCC3CCCC3)n2)ccn1,-79.4*
O=C(Nc1ccc(NC(=O)c2cccs2)cn1)c1ccccc1,-134.1*
O=C(N/N=C/c1ccc(O)c2ncccc12)c1cccc(Br)c1,66.6
CCN1C(=O)/C(=C/c2nc3ccccc3c(=O)n2-c2ccc(C)cc2)c2ccccc21,-138.8*
O=c1[nH]c2ccccc2nc1-c1ccccc1,-73.2*
Cc1nc2c(-c3ccc(Cl)cc3)cnn2c2c1CCC2,-122.5*
O=C(c1ccc(-c2ccc(Cl)cc2Cl)o1)N1CCOCC1,-103.8*
SMILES,aSyn UTR act
COc1ccc(C(=O)N/N=C(/C)c2cccc(NC(=O)c3ccccc3F)c2)cc1,-78.7*
CCOc1ccc(C(=O)CSc2nnc(N)s2)cc1,-74.2*
CCCCSc1ccc2nc(-c3ccc(C#N)cc3)cn2c1,-127.8*
O=C(/C(=C/c1ccc(Cl)cc1)c1nc2ccccc2[nH]1)c1cccs1,-177.7*
O=C(O)/C=C\C(=O)Nc1ccccc1C#Cc1ccc(Br)cc1,-290.4*
Cc1cccc(OCc2nc3ccccc3n2C)c1,-140.3*
COCC(C)n1c(C)cc(C(=O)CSc2ncccn2)c1C (stereo not given),-75.9*
Cc1ccc2cc(CCNC(=O)c3cccs3)c(=O)[nH]c2c1C,-190.1*
COc1ccc(NC(=O)C(=S)N2CCCC2)cc1,-63.2*
CN(C)c1ccc(NC(=O)c2ccc(Cn3cc([N+](=O)[O-])cn3)cc2)cc1,-72.9*
COc1cccc(/C=N/NC(=O)CCn2nnc3ccccc32)c1,-119.8*
Cc1ccc2c(CN3CCC(C)CC3)cc(=O)oc2c1C,-125.6*
COc1ccccc1-n1cnc2cc(NCc3cccs3)ccc21,54.9
O=C1c2ccccc2NC(c2ccc(O)cc2)N1/N=C/c1ccc(O)cc1 (stereo not given),-122.2*
